Experimental data taken from publication PMC4336329 (PLoS ONE, 2015).
In all, about 310,000 compounds went through this assay and about 14,000 (4.5%) showed an effect of 50% or more. The effect is printed as a negative number. Only a selection was taken, and strong results are over-represented in it overall.

Biological target: human ether-à-go-go-related gene (hERG) potassium channel (human, UniProt Q12809)
Test: primary screen, population patch clamp on CHO cells stably expressing hERG; higher = less effect of the substance
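Further: peak tail current of the secondary pulse compared with the same well before compound.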

Sequence of human ether-à-go-go-related gene (hERG) potassium channel (Q12809 whole entry, looked up): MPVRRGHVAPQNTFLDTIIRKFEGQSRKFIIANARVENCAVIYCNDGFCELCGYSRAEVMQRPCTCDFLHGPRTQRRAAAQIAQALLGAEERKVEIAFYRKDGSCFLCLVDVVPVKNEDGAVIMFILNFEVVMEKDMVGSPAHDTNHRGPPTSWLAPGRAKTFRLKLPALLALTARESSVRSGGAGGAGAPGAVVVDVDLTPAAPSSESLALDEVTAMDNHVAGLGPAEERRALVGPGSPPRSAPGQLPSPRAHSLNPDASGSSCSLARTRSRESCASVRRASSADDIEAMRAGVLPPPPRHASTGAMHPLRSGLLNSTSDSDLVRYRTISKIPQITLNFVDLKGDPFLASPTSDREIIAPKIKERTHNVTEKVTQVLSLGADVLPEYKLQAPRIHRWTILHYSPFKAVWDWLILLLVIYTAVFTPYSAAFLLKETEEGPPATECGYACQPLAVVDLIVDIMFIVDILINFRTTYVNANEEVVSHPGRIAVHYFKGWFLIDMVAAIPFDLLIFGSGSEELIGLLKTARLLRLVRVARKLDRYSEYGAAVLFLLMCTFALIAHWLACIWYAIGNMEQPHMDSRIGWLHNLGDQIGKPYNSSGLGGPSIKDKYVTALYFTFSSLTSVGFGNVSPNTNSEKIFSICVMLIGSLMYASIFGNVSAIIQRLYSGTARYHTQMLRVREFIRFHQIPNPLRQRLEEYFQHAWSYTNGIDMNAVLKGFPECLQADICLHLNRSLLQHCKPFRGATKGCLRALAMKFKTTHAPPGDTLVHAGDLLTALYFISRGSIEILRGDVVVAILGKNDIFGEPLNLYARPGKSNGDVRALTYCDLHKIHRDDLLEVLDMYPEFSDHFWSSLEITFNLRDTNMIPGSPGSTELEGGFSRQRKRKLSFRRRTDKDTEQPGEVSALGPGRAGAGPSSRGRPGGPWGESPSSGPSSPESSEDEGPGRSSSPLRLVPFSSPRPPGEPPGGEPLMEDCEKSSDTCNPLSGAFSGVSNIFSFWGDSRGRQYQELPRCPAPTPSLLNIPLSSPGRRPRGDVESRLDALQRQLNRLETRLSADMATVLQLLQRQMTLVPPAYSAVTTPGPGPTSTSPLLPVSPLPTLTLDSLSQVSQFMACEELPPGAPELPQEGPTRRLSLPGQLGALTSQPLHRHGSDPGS

Row | Structure (SMILES) | hERG current change (%, negative = inhibition) at 10uM [%]
1 | O=S(=O)(NCC(c1ccccc1)N1CCNCC1)c1ccc(Cl)cc1 (stereo not drawn) | -28.6
2 | Cc1cccc(CN2CCN(Cc3cccc4nonc34)CC2CCO)n1 (stereo not drawn) | -24.1
3 | Cc1cccc(C(=O)O/N=C2/CC3CCC2(C)C3(C)C)c1 (stereo not drawn) | -11
4 | COCCN=c1scc(-c2cccs2)n1/N=C(\C)c1ccco1 | -2.51
5 | COc1ccccc1C(=O)COC(=O)c1nc(Cl)ccc1Cl | -0.91
6 | O=C(CSc1nc2cc(Cl)ccc2c(=O)n1Cc1ccco1)Nc1ccc(S(=O)(=O)N2CCOCC2)cc1 | -13.6
7 | CSc1ccccc1C(=O)NCC1CCCO1 (stereo not drawn) | -11.8
8 | CC(OC(=O)c1cccs1)C(=O)NCc1ccc2c(c1)OCO2 (stereo not drawn) | 15.4
9 | CCOC(=O)c1c(NC(=O)CSc2nnc(Cc3ccccc3)o2)sc(C(C)=O)c1C | -64.8
10 | Cc1nc(NC(=O)CN2CCCCC2)sc1C(=O)N(C)C | 1.37
11 | Brc1cccc(OCCN2CCc3ccccc3C2)c1.Cl | -5.84
12 | CCOC(=O)C(C)Sc1nnc(Cc2cc(=O)[nH]c(=O)[nH]2)n1-c1cccc(OC)c1 (stereo not drawn) | 0.328
13 | CCN(CC)S(=O)(=O)c1ccc(N2CCN(c3ccccc3O)CC2)nc1 | -52.8
14 | Cn1cccc1CC(=O)NNC(=O)Nc1ccccc1F | 7.76
15 | CC(OC(=O)c1cc(S(=O)(=O)N2CCOCC2)ccc1Br)C(=O)N1CCOCC1 (stereo not drawn) | -12
16 | Cc1ccc(C(=O)c2cc3c(cc2N)OCCO3)cc1 | -11.4
17 | CCOc1cc(OCC)nc(S(C)(=O)=O)n1 | -0.891
18 | COC(=O)c1ccc(OCC(O)CN2CCN(C(=O)c3ccco3)CC2)cc1.O=C(O)C(=O)O (stereo not drawn) | -25.3
19 | O=[N+]([O-])c1ccc(OC/C=C2\Oc3ccc([N+](=O)[O-])cc3C2N2CCOCC2)cc1 (stereo not drawn) | -71.7
20 | Cc1cc(Cl)ccc1OCCCC(=O)N1CCN(C)CC1 | -30
21 | COc1ccccc1N1CCN(C(=O)CN2C(=O)c3cccc4cccc(c34)C2=O)CC1 | 16.9

Row | Structure (SMILES) | hERG current change (%, negative = inhibition) at 10uM [%]
22 | O=C(Nc1cccc(Br)c1)c1ccc(CN2CCc3ccccc3C2)cc1 | -1.55
23 | COc1ccc(-n2c(SCc3ccc(C#N)cc3)nnc2-c2ccccn2)cc1 | -58.3
24 | COc1ccc(-n2nc(C(=O)N3CCC(C#N)CC3)c3c4ccccc4n(C)c3c2=O)cc1 | -55.5
25 | Cc1cc(F)ccc1NS(=O)(=O)c1c(C)nc2scc(C)n2c1=O | -35.8
26 | COC(=O)C1=C(C(=O)OC)[C@@H]2N(Cc3ccccc3)c3ccccc3[C@@]23C[C@@H](CO)N(C(=O)NC2CCCC2)C3=N1 | -9.18
27 | COc1ccc(CCNCC(O)COc2ccc(Cl)cc2)cc1OC.Cl (stereo not drawn) | -72.1
28 | CN(C)S(=O)(=O)c1cccc(-c2cn3cc(Cl)ccc3n2)c1 | 7.03
29 | O=C(CNC(=O)c1ccc(Br)cc1)NCCc1nc2ccccc2[nH]1 | -6.76
30 | CSCCC(NC(=O)COc1ccccc1)C(=O)N1CC(C)CC(C)C1 (stereo not drawn) | -41.4
31 | COc1ccccc1CCNC(=O)C1CCC(=O)N(C2CCCCCC2)C1 (stereo not drawn) | -7.62
32 | Cc1ccc(Cl)cc1N1CCN(C(=S)NCc2ccco2)CC1 | 37.1
33 | O=C(NC(=S)N1C[C@H]2C[C@H](C1)c1cccc(=O)n1C2)c1ccc(Cl)cc1 | -8.28
34 | CC(C)CCCN1C(N(C)C)=NC[C@@H]1Cc1ccccc1 | -24.9
35 | O=C(NCC1CCCN(Cc2ccc3nonc3c2)C1)c1cccc(C(F)(F)F)c1 (stereo not drawn) | -61.5
36 | Cc1ccc(S(=O)(=O)CCC(=O)OCC(=O)N2CC(=O)Nc3ccccc32)cc1 | -22.1
37 | COc1ccc(/C=C(\NC(=O)c2ccc(Cl)cc2)C(=O)NCCCN2CCOCC2)cc1OC | 13.9
38 | CCOc1ccc(C(=O)CCC(=O)N(CC)CC(=O)Nc2c(F)cccc2F)cc1 | -25.6
39 | CCC(=O)Nc1ccc(S(=O)(=O)c2ccc(NC(=O)CC)cc2)cc1 | 0.428
40 | c1ccc(N2CCN(Cc3cnc(N4CCOCC4)s3)CC2)cc1 | 29.4
41 | O=C1CC(N2CCN(c3nc4ccccc4s3)CC2)C(=O)N1Cc1cccs1 (stereo not drawn) | -62.3
42 | O=C1N[C@@H](Cc2cn(S(=O)(=O)c3ccccc3)c3ccccc23)C(=O)N[C@H]1Cc1ccccc1 | 14.9

Row | Structure (SMILES) | hERG current change (%, negative = inhibition) at 10uM [%]
43 | Cc1ccc(CN2CCN(CC(=O)N=Nc3c(O)[nH]c4ccccc34)CC2)cc1 | -73.5
44 | OCCC1CN(Cc2cccs2)CCN1Cc1ccccc1 (stereo not drawn) | -20.9
45 | NNC(=S)NC1CCS(=O)(=O)C1 (stereo not drawn) | 22.1
46 | Cc1nc(NC(=O)CSc2nnc(Cn3nnc4ccccc43)n2C)sc1C | 0.783
47 | O=C(Nc1ccccc1N1CCN(C(=O)c2ccccc2)CC1)c1cc2ccccc2o1 | 9.86
48 | CCC(=O)c1ccccc1OCCN1CCN(CC)CC1.O=C(O)C(=O)O | -13.7
49 | COc1ccc(NC(=O)c2sc3ncnc(N4CCN(c5ccccn5)CC4)c3c2C)cc1Cl | -23
50 | O=C(NCc1ccc(F)cc1)c1ccc(CS(=O)Cc2ccccc2Cl)o1 (stereo not drawn) | -37.3
51 | Cc1cc(/C=N/n2cnnc2)c(C)n1-c1cccc(Cl)c1 | -22.2
52 | CCOc1ccc(C(=O)Nc2nc(C)cc(C)n2)cc1[N+](=O)[O-] | -49.6
53 | O=C1c2ccccc2S(=O)(=O)c2cc(C(=O)N3CCN(c4ccc(Cl)cn4)CC3)ccc21 | -33.1
54 | CCOc1c(Cl)cc(CNC(C)(C)CC(C)(C)C)cc1OC.Cl | -13.2
55 | O=C(O)C1CC(=O)N(c2ccc(F)c(F)c2)C1 (stereo not drawn) | 13
56 | N=c1sccn1CC(=O)Nc1cc(S(=O)(=O)N2CCCCC2)ccc1Cl | -62.5
57 | CCCN(CCC)CCCNC(=O)c1cn(C)c2ccc(S(=O)(=O)N(C)C3CCCCC3)cc2c1=O | -73.7
58 | Cc1onc(-c2c(Cl)cccc2Cl)c1C(=O)N1CCc2ccccc21 | -19.9
59 | CC(=O)c1ccc(N2CCN(CC(O)COCc3ccco3)CC2)cc1 (stereo not drawn) | -56.3
60 | NC(=O)CC1NC(=O)c2cc([N+](=O)[O-])cc(I)c2OCCC(C(N)=O)NC(=O)[C@@H]2CCCN2C1=O (stereo partly drawn) | 6.79
61 | Cc1ccc(Cn2c(SCC(=O)NCC3CCCO3)nc3c2c(=O)n(C)c(=O)n3C)cc1 (stereo not drawn) | -28.4
62 | NS(=O)(=O)c1cccc(NC(=O)c2cccnc2Oc2ccccc2)c1 | 12.7
63 | COc1ccc(CCN2C(=O)CC(NNc3ccc([N+](=O)[O-])cc3)C2=O)cc1OC (stereo not drawn) | -52.8

Row | Structure (SMILES) | hERG current change (%, negative = inhibition) at 10uM [%]
64 | CCN(CC)S(=O)(=O)c1ccc2c(c1)c(=O)c(C(=O)NCCN(C)CCc1ccccc1)cn2C | -67.1
65 | COc1ccc(/C=N/NC(=O)c2ccoc2C)cc1O | -4.47
66 | Cn1nnnc1NCc1ccccc1F | 4.52
67 | COc1ccccc1CCNC(=O)C(=O)NCCC1CCCCN1S(=O)(=O)c1cccs1 (stereo not drawn) | -6.92
68 | Cc1cccc(C(=O)Nc2nnc(Cc3c[nH]c4ccccc34)s2)c1 | 12.7
69 | CC[C@H](C)[C@@H](NC(=O)O[C@@H]1C(=O)c2cc(OC)ccc2O[C@H]1c1ccc(OC)c(Br)c1)C(=O)OC | -1.62
70 | Cl.NC(=NC1CCCCC1)c1ccc([N+](=O)[O-])cc1 | -57.2
71 | CCN(C(=O)CSc1nc2ccccc2c(=O)n1Cc1ccc(C)cc1)C1CCS(=O)(=O)C1 (stereo not drawn) | -71
72 | COC(=O)c1ccccc1NC(=O)c1cccc(COc2ccccc2Cl)c1 | 10.6
73 | Cc1csc2ncc(C(=O)NCCC(c3ccccc3)c3ccccc3)c(=O)n12 | -0.968
74 | COc1ccc2c(c1)c(C(=O)N/N=C/c1ccc(OC)c(OC)c1)c(C)n2C | -39.2
75 | O=C(C1CCOCC1)N1CCC(CO)(CCc2ccccc2)CC1 | 5.29
76 | COc1cccc(C(=O)N2CCOCC2)c1 | 20.2
77 | COc1ccc(OCc2cc(C(=O)NC(C)Cc3cccnc3)no2)c(Cl)c1 (stereo not drawn) | -36.3
78 | Cc1ccc(C(=O)N2CCN(c3ccccn3)CC2)cc1[N+](=O)[O-] | 9.02
79 | Cn1ccs/c1=N\S(=O)(=O)c1ccc(C(C)(C)C)cc1 | -11.5
80 | Cc1cc(C)nc(NC(=O)c2ccccc2O)n1 | 18.3
81 | Cc1ccc(S(=O)(=O)Nc2ccc(-c3nnc(SCC#N)n3C)cc2)cc1 | -11.3
